Potency, max response and outcome data for ten molecules are collected here from PubChem BioAssay (NCATS).

SMILES strings stand for the structures. Records with an inconclusive call do not appear. Values without a mark were called inactive. The source made the active and inactive calls. Calls follow the shape of the dose curve; as a rule, active = well fitted inhibition curve with a large enough effect; inconclusive = small, poorly fitted or top-dose-only effect; inactive = flat fitted curve, though single readings scatter.
% is scaled to controls: 0 for no effect and ±100 for the full control effect; potency is read from the fitted curve at half-maximal effect.

The experiment deals with NIH3T3. The experiment in a line: Cytotoxic Profiling of Annotated Libraries Using Quantitative High-Throughput Screening (AID 1296008). Also: nearly all actives have a fitted effect of over 60% in size. Conditions: Five cell lines viability, CellTiter-Glo ATP luminescence, 48-72 h; max response: stronger effect = lower value. A digest of the protocol:
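Compounds were pin-transferred onto cells and incubated 48 or 72 hr at 37 degree Celsius, 95% humidity. CellTiter-Glo was added, plates sat 10 min at room temperature, then ATP-coupled luminescence was imaged as the viability read-out.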
For `NC[C@@](O)(c1ccc(Cl)cc1)c1ccc(-c2cn[nH]c2)cc1`, the Potency was 5.17 µM (active). For the molecule `CC(O)/C=C/C1C(C)C(O[C@@H]2O[C@H](CO)[C@@H](O)[C@H](O)[C@H]2O)C(O)CC1(C)C` (stereo not given in full), the max response was 0.539%.

Regarding `CO[C@H]1C[C@@H]2CC[C@@H](C)[C@@](O)(O2)C(=O)C(=O)N2CCCC[C@H]2C(=O)O[C@H]([C@H](C)C[C@@H]2CC[C@H](n3cnnn3)[C@H](OC)C2)CC(=O)[C@H](C)/C=C(\C)[C@@H](O)[C@@H](OC)C(=O)[C@H](C)C[C@H](C)/C=C/C=C/C=C/1C`, the max response is 0.445%.

Consider `CC(=O)N[C@H]1[C@H](O[C@H]2CC[C@@]3(C)C(CC[C@]4(C)C3CC=C3C5CC(C)(C)CC[C@]5(C(=O)O)[C@H](O)C[C@]34C)C2(C)C)O[C@H](CO[C@@H]2OC[C@H](O)[C@H](O)[C@H]2O[C@@H]2OC[C@@H](O)[C@H](O)[C@H]2O)[C@@H](O)[C@@H]1O` (stereo not given in full), for which the max response is -13.2%.

In the case of `CCOc1cc(CC(=O)NC(CC(C)C)c2ccccc2N2CCCCC2)ccc1C(=O)O` (stereo not given), the result was inactive.

`O=C(/C=C/c1cccc(S(=O)(=O)Nc2ccccc2)c1)NO`: the Potency is 7.96 µM (active). As to `COC(=O)C1=CO[C@@H](O[C@@H]2O[C@H](CO)[C@@H](O)[C@H](O)[C@H]2O)[C@H]2[C@@H]1C=C[C@@]21C=C([C@H](C)O)C(=O)O1`, the max response is 3.5%.

Regarding `O=C(OC1C=C(CO)C2C(OC3OC(CO)C(O)C(O)C3O)OC=CC12)c1ccc(O)cc1` (stereo not given), the molecule was called inactive. Same read-out and setting: next, `CCC(C)/C=C(C)/C=C/c1cc2c(cn1)C(=O)C(C)(OC(C)=O)C(O)=C2Cl` (stereo not given): “inactive”. Take `C=C[C@H]1[C@H](O[C@@H]2O[C@H](CO)[C@@H](O)[C@H](O)[C@H]2O)OC=C(C(=O)OC)[C@H]1CCOC(=O)c1cc(O)c(O)c(O)c1`: the max response was -1.02%.
